Out of some 340,000 compounds screened, about 6,400 (1.9%) were called active. About 4% were inconclusive and are not listed. The entries come from a sample that favours actives as a whole. Unmarked numbers belong to inactive results. Calls follow the shape of the dose curve; as a rule, active = well fitted falling curve with a large enough effect; inconclusive = small, poorly fitted or top-dose-only effect; inactive = no such curve, though single readings can be large or run the other way.

The results in this text go back to PubChem BioAssay AID651965 (National Center for Advancing Translational Sciences (NCATS), 2013).
Potency is read from the fitted curve at half-maximal effect.

The target in this test is ATP-dependent Clp protease proteolytic subunit (Bacillus subtilis (strain 168)) (UniProt P80244). The test is described as follows: qHTS Assay for Activators of ClpP. Also: the source files actives as falling curves though it sought activators and does not explain the sign; nearly all actives have a fitted effect of over 65% in size. As to conditions: purified B. subtilis ClpP, FRET peptide cleavage, 20 min; series mostly up to 57.5 µM; activity change, negative = active: at the top concentration. Summed up: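 FRET quenching reversal measured ClpP activation: 10 microg/mL B. subtilis ClpP at pH 8 with the FRET-FV decapeptide, read at 430 nm after 320 nm excitation. The 20-min minus 0-min signal was scaled between DMSO/no-enzyme wells and ADEP (5.8 microM final).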
Sequence of ATP-dependent Clp protease proteolytic subunit (Bacillus subtilis (strain 168)) (P80244 whole entry, looked up): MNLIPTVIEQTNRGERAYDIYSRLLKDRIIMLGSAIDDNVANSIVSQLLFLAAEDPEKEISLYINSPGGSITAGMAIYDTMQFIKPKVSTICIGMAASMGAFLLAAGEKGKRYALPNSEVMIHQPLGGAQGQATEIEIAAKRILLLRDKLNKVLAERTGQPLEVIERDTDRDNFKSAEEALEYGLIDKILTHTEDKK
Background: Quantitative high-throughput screening tests each substance at several concentrations.
On to `COc1ccc(-c2cn[nH]c2-c2ccc(OC)cc2)cc1`, for which the “activity change, negative = active” value was -8.81%.
Take `CCOC(=O)c1ccc(COC(=O)CCc2nc(-c3ccccc3)c(-c3ccccc3)o2)cc1`: the Potency was 28.2 µM (active).
As for `COc1cccc(OC)c1C(=O)Nc1ccc2c(c1)n(C)c(=O)n2C`, the “activity change, negative = active” value was 2.54%.
On the same count and under the same terms, then `CCCCCn1nnnc1C1c2ccccc2C(=O)N1Cc1ccco1` (configuration not stated), with -1.36%.
As for `COc1cc2[nH]c(=O)n(Cc3ccc(C(=O)NC4CCN(Cc5ccccc5)CC4)cc3)c(=O)c2cc1OC`, the “activity change, negative = active” value was -18.1%.
Turning to `CCOC(=O)c1cc(C(C)C)sc1NC(=O)COC(=O)c1nccnc1N`, the Potency was 20 µM (active).
In the case of `Cc1ccc2[nH]c(=O)c(COC(=O)c3ccccn3)cc2c1`, the “activity change, negative = active” value is -5.33%.
As to `C[N+](C)(C)CCNC(=O)c1c[nH]c2ccccc12`, the “activity change, negative = active” value was 3.16%.
As for `CCC(=O)Nc1c(S(=O)(=O)c2ccccc2)c2nc3ccccc3nc2n1Cc1ccccc1`, the Potency is 14.1 µM (active).
On to `Cc1[nH]c2ccccc2c1C(=O)c1cc([C@H](NC(=O)OC(C)(C)C)C(C)C)sc1N`, for which the “activity change, negative = active” value is -1.88%.
`O=S(=O)(NCCc1ccc(Cl)cc1)c1cccs1`: the “activity change, negative = active” value was 1.05%.
On the same count and under the same terms, to `COc1ccc(-c2nc3cc(C)ccn3c2NC2CCCCC2)cc1SC1CCCCC1` belongs 3.39%.
`COc1ccc(CCNC(=O)CSc2nc(-c3ccc(OC)c(OC)c3)ccc2C#N)cc1`: the Potency was 17.8 µM (active).
Turning to `COc1ccc(-c2cn3ccc(C)cc3n2)cc1`, the “activity change, negative = active” value is 4.16%.
Same read-out and setting: to `CCOCCCNC(=O)c1cn(CC)c2ccc(S(=O)(=O)N3CCc4ccccc4C3)cc2c1=O` belongs -0.751%; to `CCOC(=O)[C@]12CCC=C1N(Cc1ccccc1)C(=O)[C@H](CC(=O)N1CCCC1)C2`, -2.23%; to `Cc1ccc(Cn2cc(CN3CC(N4CCN(C)CC4)CS3(=O)=O)nn2)cc1` (configuration not stated), -0.127%.
The same measure, in the same setting: then `CSCCC(C(=O)NC(C)(C)C)n1c(-c2ccccc2)nc2ccccc21` (configuration not stated), with -7.98%.
`Cc1cc(=O)c2ccc(NC(=O)c3ccccc3)cc2[nH]1`: the “activity change, negative = active” value is -3.5%.
Still for that read-out and setting: then `CCn1c(C)cc(=O)cc1-c1ccc(Cl)cc1`, with 0.84%.
For the compound `O=C(c1cc(-c2ccco2)nc2ccccc12)N(Cc1nnc(-c2ccc(Cl)cc2)o1)C1CC1`, the Potency is 28.2 µM (active).
On to `O=C(CN1CCOCC1)Nc1c2c(nc3c1CCC3)CCC2`, for which the “activity change, negative = active” value is -0.252%.
Same read-out and setting: then `COC(=O)c1ccc(CN2C(=O)C(Cc3ccccc3)ON=C2c2ncccc2C)o1` (configuration not stated), with -0.769%; and `CCOC(=O)c1ccc(Nc2cc3ccccc3c(=O)[nH]2)cc1`, with -23.8%; and `CCOC(=O)C1(C)CCCN(C(=O)c2cccc(Cl)c2)C1` (configuration not stated), with 2.42%.
Consider `CCc1oc(-c2ccc(OC)cc2)c(C(=O)OCCCCCO)c1C(C)OCCO` (configuration not stated), for which the Potency entry was “inactive”.
With `Cc1ccc(C(=O)OC(C)CN2CCOCC2)cc1` (configuration not stated), the Potency is 39.8 µM (active).
As for `CCCCC(=O)N(C)c1c(CC)nc2c(OCc3ccc(S(C)(=O)=O)cc3)cccn12`, the “activity change, negative = active” value is -1.17%.
Still for that read-out and setting: then `CCCn1c(=O)c(C(=O)Nc2cc(C)ccn2)c(O)c2ccccc21`, with -18%; and `O=C(c1cc(C2CCCCN2S(=O)(=O)c2ccccc2)on1)N1CCOCC1` (configuration not stated), with -0.363%.
The same measure, in the same setting: then `CC1=C(C(=O)N2CCOCC2)CC(CC(=O)NCc2cccs2)C(=O)N1CCCN1CCCC1=O` (configuration not stated), with -0.996%; and `CC1(C(=O)Nc2ccc3c(c2)OCCO3)CCN1C(=O)Cc1cc(F)ccc1F` (configuration not stated), with 1.99%; and `O=C(C=CC(=O)Nc1ccc(F)cc1F)Nc1ccc(F)cc1F`, with 0.87%.
In the case of `C=Cc1ccc(C(=O)N2CCCC(CCC(=O)N3CCN(c4ccccn4)CC3)C2)cc1` (configuration not stated), the “activity change, negative = active” value was -5.05%.
Turning to `COc1cccc(/C=N/NC(=O)CNC(=O)c2ccc(S(=O)(=O)N3CCOCC3)cc2)c1OC`, the Potency was 31.6 µM (active).
As to `O=C(OCC(=O)N1CCN(C(=O)c2ccco2)CC1)c1cccc(O)c1`, the “activity change, negative = active” value is -2.53%.
For the compound `COc1cc(NC(=O)c2cccs2)ccc1NC(=O)c1ccccc1Cl`, the Potency was 14.1 µM (active).
In the case of `CC(=O)c1ccc(Nc2nc(C(N)c3ccccc3Cl)cs2)cc1` (configuration not stated), the “activity change, negative = active” value is -11.1%.
On the same count and under the same terms, then `COc1ccc(NC(=O)CSc2nc3ccccc3[nH]2)cc1`, with -0.614%; and `CCOC(=O)[C@H]1Nc2ccc(Cl)cc2[C@@H]2[C@H]1C1CC(c3ccccc31)N2C(=O)OCc1ccccc1` (some centres not stated), with -6.04%.
With `Cc1nc2ccc(NC(=O)C3CCCCC3)cc2s1`, the “activity change, negative = active” value was -1.11%.
Consider `CN1OC[C@@H]2CN(C(=O)c3cccnc3)[C@H](c3ccc(N4CCCCC4)cc3)C[C@@H]21`, for which the “activity change, negative = active” value is -5.72%.
For `CC(=O)C1=C(O)C(=O)N(c2ccc(S(N)(=O)=O)cc2)C1c1ccccc1F` (configuration not stated), the Potency was 25.1 µM (active).
Turning to `COc1ccc(CC(=O)Nc2c(C(N)=O)oc3ccccc23)cc1`, the “activity change, negative = active” value is -4.43%.
Still for that read-out and setting: to `Cc1nn(CC(=O)NCCc2ccccc2)c(=O)c2cc3occc3n12` belongs -3.03%; to `CCOc1ccc(NC(=O)CSc2nnc3c(n2)[nH]c2ccc(S(=O)(=O)N4CCOCC4)cc23)cc1`, 9.8%.
Consider `CN(C)Cc1ccc(F)cc1Sc1cc(Cl)ccc1Cl`, for which the Potency was 12.6 µM (active).
`Nc1[nH]c(C(=O)c2ccccc2)c(-c2ccncc2)c1C(=O)NCc1cccc2ccccc12`: the “activity change, negative = active” value is 0.831%.
Same read-out and setting: to `CC1(C(=O)NCc2ccc3c(c2)OCO3)CCN1CCc1ccccc1` (configuration not stated) belongs -0.799%; to `COc1ccccc1NC(=O)CN1CCN(S(=O)(=O)c2ccc(Br)cc2)CC1`, -12.3%; to `CN1CCN(C(=O)c2ccc(NC(=O)c3ccc(Br)o3)cc2)CC1`, 1.14%.
For the compound `COc1cccc(-c2ccc3c(c2)N(Cc2ccccc2OC)C(=O)C(C)S3)c1` (configuration not stated), the “activity change, negative = active” value is -0.0272%.
